Compound activity: PubChem BioAssay, The Scripps Research Institute Molecular Screening Center
Hits are enriched below; roughly 2.3% of the tested compounds scored in any of these assays.
CHRM1 agonist = activates human CHRM1 receptor; 360,000 compounds, 0.33% hits; P11229; CHO-K1 hM1, Fluo-8 calcium fluorescence, agonist mode; 0% DMSO, 100% acetylcholine EC100; AID 588814; activation, % at 3 µM;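 active = activation above the run's mean compound activation plus 3 SD, cut at about 16% in these data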;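 also: peak over basal fluorescence ratio within a 140 s kinetic read after compound addition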
Target sequence (P11229 whole entry, looked up): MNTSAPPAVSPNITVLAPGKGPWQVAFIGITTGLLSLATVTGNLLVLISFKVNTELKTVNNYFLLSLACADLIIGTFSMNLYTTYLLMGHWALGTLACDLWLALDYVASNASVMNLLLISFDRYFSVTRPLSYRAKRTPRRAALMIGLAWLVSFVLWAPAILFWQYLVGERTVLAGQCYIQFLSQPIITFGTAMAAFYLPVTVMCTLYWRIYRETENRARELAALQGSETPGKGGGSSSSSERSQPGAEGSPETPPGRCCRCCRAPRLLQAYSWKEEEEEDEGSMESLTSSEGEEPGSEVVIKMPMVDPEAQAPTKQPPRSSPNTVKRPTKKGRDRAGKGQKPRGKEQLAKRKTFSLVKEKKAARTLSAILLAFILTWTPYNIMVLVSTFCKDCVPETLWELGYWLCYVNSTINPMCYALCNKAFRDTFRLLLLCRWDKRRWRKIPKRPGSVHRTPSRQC
CHRM1 antagonist = antagonists of human M1 muscarinic receptor; CHO-K1 hM1, Fluo-8 calcium fluorescence, ACh EC80 antagonist; inhibition, % at 3 µM; 360,000 compounds, 1.3% hits;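 active = percent inhibition above its own plate's cutoff, namely the mean of that plate's compound wells plus 3 SD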;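 also: peak over basal fluorescence ratio during 140 s after agonist addition; 0% = ACh EC80 plus DMSO and 100% = DMSO alone without agonist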
CHO-K1 Ca PAM = counter-screen for M1 PAMs: effect in parental CHO-K1 cells. ATP EC20, Fluo-8 calcium fluorescence; 0% at ATP EC20, 100% at ATP max. 360,000 compounds, 0.02% hits. AID 602247. activation, % at 3 µM;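 active = activation above the run cutoff, the mean activation of all test compounds plus 3 SD, cut at about 40% in these data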;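 also: peak over basal fluorescence ratio in a 140 s read after ATP addition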
M1 ag parental = M1 agonist counterscreen hit in parental CHO-K1 cells | 360,000 compounds, 0.48% hits | activation, % at 3 µM | Fluo-8 calcium fluorescence; scaled to maximal ATP response, vehicle zero; in the data active = activation above about 15%;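 also: untransfected CHO-K1 host cells lacking M1 receptor as counterscreen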
M1 PAM = positive allosteric modulators of human M1 muscarinic receptor. P11229. CHO-K1 hM1, Fluo-8 calcium fluorescence, ACh EC20; 0% = ACh EC20, 100% = maximal ACh. activation, % at 3 µM. 360,000 compounds, 0.088% hits; in the data active = activation above about 19%, passing the limit was not always enough
CHO-K1 Ca antag = counter-screen for M1 antagonists: effect in parental CHO-K1 cells. ATP-induced calcium, Fluo-8 fluorescence. inhibition, % at 3 µM. 360,000 compounds, 0.6% hits. AID 602250;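 active = inhibition above a per-plate cutoff, the plate's mean sample inhibition plus 3 SD, cut at about 24% in these data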;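 also: 0% = DMSO plus EC80 ATP and 100% = DMSO alone without ATP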
An asterisk follows results filed as active.

SMILES	CHRM1 agonist	CHRM1 antagonist	CHO-K1 Ca PAM	M1 ag parental	M1 PAM	CHO-K1 Ca antag
O=C(C(Cc1ccccc1)n1cccc1)N1CCN(Cc2ccccc2)CC1 (stereo unspecified)	-4.9	92.4*	14.8	6.5	-30.6	10.4
O=C(COC(=O)c1ccccc1)Nc1cccc(S(=O)(=O)NC2=NCCCCC2)c1	-5.5	-7.3	20.2	-0.2	7.2	-9.0
Cc1cccc(C(=O)NCC(=O)NC2CCN(Cc3ccccc3)CC2)c1	-4.7	-22.8	-10.1	0.0	14.5	-7.9
O=C(N/N=C\c1c(O)ccc2ccccc12)c1cncc(Br)c1	41.8*	-8.4	-11.3	39.4*	1.5	6.4
O=c1nc(-c2ccccc2)c2cc(SC(F)F)ccc2[nH]1	-1.7	-3.0	7.3	0.9	28.3*	-0.1
N#Cc1ccsc1NC(=O)CCc1ccccc1	-2.0	-5.9	15.5	0.6	6.7	-9.7
COc1cc(CN(CCN(C)C)Cc2ccccc2)ccc1OCc1ccccc1	-8.5	51.3*	-3.7	0.6	-23.5	10.6
Cc1ccc2c(c1)NC(=O)C(CC(=O)NCCN(CC(C)C)CC(C)C)O2 (stereo unspecified)	-13.9	27.5*	16.5	0.5	-18.6	0.3
Cc1cccc(C)c1NC(=O)N1CCC(c2nc3ccccc3o2)CC1	-6.4	27.6*	-7.6	1.2	-15.4	-8.0
C/C(=N/NC(=O)c1cccs1)c1ccc(N2CCOCC2)cc1	-1.9	20.7	-6.1	0.0	-11.7	25.1*
O=C(NC1CC2CCCC(C1)N2Cc1ccccc1)c1cccc(Cl)c1 (stereo unspecified)	-7.1	21.9	-9.7	0.8	-14.5	-0.6
CCN1CCN(c2ccc(N3CCN(S(=O)(=O)c4ccc(C)c([N+](=O)[O-])c4)CC3)nn2)CC1	-7.0	28.6*	-10.3	-0.5	-20.9	2.6
O=C(Nc1nc(-c2cc3ccccc3o2)cs1)c1ccc(S(=O)(=O)N2CCCC2)cc1	1.9	10.2	-10.2	2.0	-8.1	17.4
COc1cn(-c2ccccc2)nc1C(=O)NCc1ccc(C)cc1	-4.6	-15.7	15.7	-0.9	8.2	-7.3
Cc1cccc[n+]1CC(=O)N1c2ccccc2Sc2ccccc21	-13.3	98.5*	13.1	0.3	-33.9	-5.5
CN=C1NC(C)(C)C2CCC(C)(CC2)S1	-9.5	39.1*	16.3	1.7	-29.2	-11.4
Cc1ccc(-c2csc(NC(=O)CSC3=NCCS3)n2)cc1	-5.5	4.3	-5.9	0.0	-10.2	24.8*
Cc1cc(C)nc(NCCCc2ccccc2)n1	-5.5	7.4	24.3	0.7	-6.3	-9.6
Cc1cccc(N2CC(O)(c3cccs3)[N+]3=C2CCCC3)c1 (stereo unspecified)	-4.4	13.6	-15.3	0.0	-4.8	1.0
O=C(NCCCn1ccnc1)c1cc2cc([N+](=O)[O-])ccc2oc1=O	-7.5	-2.5	17.2	3.7	2.7	-10.0
CCN(CC)CC(O)CN1c2ccccc2Sc2ccccc21 (stereo unspecified)	-8.0	51.5*	-8.1	4.3	-26.4	-2.5
Cc1cc(C)c(OCC(=O)NCC2COc3ccccc3O2)c(C)c1 (stereo unspecified)	-2.2	2.7	-17.7	0.1	8.3	-0.2
O=C(NCCc1ccc(F)cc1)Nc1ccc([N+](=O)[O-])cc1	0.7	27.6	-10.5	15.0	-9.4	18.0
CC(C)CNc1ncnc2c1ncn2[C@H]1CN(Cc2ccc(-c3ccccc3)cc2)C[C@@H](CO)O1	3.4	28.4*	-8.9	11.4	-8.6	10.4
CCOC(=O)c1c(NC(C)=O)sc2c1CCC(C=O)=C2Sc1ccccc1	-5.4	-4.3	14.4	-0.2	0.8	-8.3
SMILES	CHRM1 agonist	CHRM1 antagonist	CHO-K1 Ca PAM	M1 ag parental	M1 PAM	CHO-K1 Ca antag
CC(C)C(=O)N1CCC1(C)C(=O)Nc1ccc(-n2cncn2)cc1 (stereo unspecified)	-0.4	-4.6	-12.9	-0.4	0.8	0.0
CCOc1ccc(NC(=O)COc2ccc(C(=O)NCc3cccnc3)cc2OC)cc1	-0.8	-18.1	-22.1	-0.2	5.3	17.6
CC(C)(C)NC(=O)c1nc2ccccc2s1	-3.3	9.4	-4.9	0.0	-6.7	6.5
C=CCc1cc(Cl)ccc1OCCNCCCOC	-8.4	7.5	5.4	2.4	-13.1	-10.1
CC(C)(O)CC[C@@H](O)[C@](C)(O)C1CC[C@@]2(O)C3=CC(=O)[C@]4(O)C[C@@H](O)[C@@H](O)C[C@]4(C)C3CC[C@]12C (stereo partly specified)	-2.0	-17.0	9.9	0.5	6.2	-18.3
CCOC(=O)C1CCCN(C(=O)C2CCN(C(=O)Nc3ccccc3)CC2)C1 (stereo unspecified)	0.9	-16.9	21.4	1.0	8.4	-10.1
O=C(NCc1ccccn1)C(C(=O)c1cccc([N+](=O)[O-])c1)n1cc(Cl)ccc1=O (stereo unspecified)	-2.3	-12.0	17.8	2.0	9.6	-14.4
CCN(CC)CC(=O)NN=C(c1ccccc1)c1ccccc1	-5.9	27.3*	4.3	-0.1	-18.6	-2.8
Cc1cc2nc3n(c2cc1C)CC1CC(C(=O)NCC2CC2)N(C)C31 (stereo unspecified)	-10.6	41.7*	-3.5	0.3	-19.1	-4.4
CCn1c(C)cc2c(c1=O)C(c1ccc3c(c1)OCO3)C(C#N)=C(N)O2 (stereo unspecified)	-14.6	65.7*	-0.3	0.0	-34.4	-2.1
S=C(c1ccc(-c2ccc(Cl)cc2)o1)N1CCCCC1	-2.3	1.3	4.0	-1.1	-2.6	-29.9
Nc1ccc(OCc2ccccc2)cc1	-6.5	-2.5	15.4	0.2	0.9	-0.9
Cc1ccc(NS(=O)(=O)c2ccc(C(=O)Nc3nncs3)cc2)cc1	2.2	15.5	0.2	4.4	-9.7	-3.6
CC1CCC(NS(=O)(=O)c2ccc(N3CCCC3=O)cc2)CC1 (stereo unspecified)	6.3	45.8*	-23.7	19.5*	-20.6	22.6
CS(=O)CSc1nc2c(cc1C#N)CCCC2 (stereo unspecified)	-11.8	95.2*	-1.1	-0.1	-35.9	-4.2
COC(=O)c1cccc(C(=O)N2CCC(CO)(Cc3ccccc3Cl)CC2)c1	2.7	1.3	9.7	6.9	-1.1	-8.3
CCOC(=O)C1CCN(c2ncnc3c2[nH]c2cccc(OC)c23)CC1	-3.1	4.0	6.1	2.0	-5.2	-5.8
Clc1ccc(OCCCN2CCCC2)cc1Cl	-6.2	38.3*	-0.3	7.7	-21.1	15.0
